This is a sample that favours compounds with a hit; in the whole collection about 9.6% have one here.
Lmaj promast: Leishmania major promastigote growth inhibition, primary screen; Leishmania major promastigotes, resazurin fluorescence viability; inhibition, % at 10 µM; 9% of 200,000 active; AID 1063, 2008; in the data active = inhibition above about 50%;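 also: promastigotes grown with compound for 44 hours at 28 °C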
Ins promoter up: insulin promoter activators in MIN6 cells, imaging, high-content screening, mouse beta cells. MIN6 insulin promoter-GFP reporter; stronger effect = higher value. z-score at 5 µM. 0.3% of 190,000 active;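 active = z-score above 3 at 5 µM with at least 500 cells counted in the well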
bCat KO growth: primary screen for growth suppressors in beta-catenin knockout HCT116 cells (colon tumor, human); viability, % at 10 µM; HCT116 beta-catenin knockout viability, CellTiter-Glo, 60 h; stronger effect = lower value; AID 818, 2007; 1.5% of 140,000 active;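 active = viability at or under a set limit, the compound median less 4 SD, cut at about 6% in these data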;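 also: 0% = Hyamine 1622 control at 20 µM and 100% = untreated cell control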
Autophagy HCS: autophagy modulators in MEF cells, primary screen, imaging, high-content, MEF GFP-LC3; calls only at 10 µM (by protocol); 0.98% of 190,000 active; AID 463193, 2010; MEF GFP-LC3 puncta imaging; test concentration mostly 10 µM;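 active = percentage of spot-positive cells more than 3 SD above its plate mean, without a fluorescence outlier flag or 80% toxicity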;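 also: spot-positive cell cutoff set from DMSO-treated cells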
Insulin prom inh: inhibitors of insulin promoter-driven GFP, primary screen, imaging, TRM-6 cells (human fetal islet line), eGFP reporter, cell count | reporter expression induced with tamoxifen | inhibition, % at 2 µM | 0.9% of 130,000 active;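 active = inhibition above the mean plus 3 SD, with well images judged a real hit on visual review, cut at about 60% in these data, passing the limit was not always enough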
HCT116 PTEN-null: growth suppression of PTEN-null HCT116, primary screen, cell-based, CellTiter-Glo; HCT116 PTEN-null viability, 60 h; stronger effect = lower value; viability, % at 10 µM; 1.2% of 140,000 active;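 active = viability at or below a set limit, 4 SD under the median of all tested compounds, cut at about 3.7% in these data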;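 also: PTEN knockout HCT116 line with beta catenin targeted HCT116 as companion control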
* marks the source's active call; other numbers are inactive results; i = inactive; / = not tested or not shown; + = active, no number.

SMILES | Lmaj promast | Ins promoter up | bCat KO growth | Autophagy HCS | Insulin prom inh | HCT116 PTEN-null
C1=C(CCNCc2ccccc2)CCCC1 | 73.1* | -0.08 | 93.0 | i | -10.7 | 97.6
CC(C)c1cccc(C(C)C)c1OCCn1ccnc1 | 94.0* | / | 99.1 | i | -28.6 | 86.7
CCN(CC)c1ccc(N=Cc2c(O)n(-c3cc(OC)ccc3OC)c(=O)[nH]c2=O)cc1 | 20.9 | / | 3.0* | i | / | 24.1
COc1ccc(/C=C2\C(=O)NC(=S)N(C)C2=O)cc1C | -1.3 | -0.01 | / | i | / | /
CC1(C)CC(=O)C=C(NCCN2CCN(C(=O)Cc3ccc(Cl)cc3)CC2)C1 | -3.9 | -0.42 | 86.0 | i | 7.0 | 91.6
CCC(C)N1C(=O)/C(=C\c2ccc(N3CCCCCC3)cc2)C(=O)NC1=S (stereo not given) | 93.3* | 0.01 | 89.0 | i | 0.0 | 91.0
CN(C)CC1CSCCC1(O)c1ccccc1 (stereo not given) | -8.9 | / | 94.5 | i | -145.4 | 109.6
CCn1c(=O)cc(OCC(=O)N2CCN(Cc3ccc4c(c3)OCO4)CC2)c2ccccc21 | -1.7 | / | 61.5 | i | -33.3 | 64.5
CN1C(=O)/C(=C\c2ccc(N3CCCCCC3)cc2)C(=O)NC1=S | / | -0.73 | / | / | / | /
CCCCN1CCC(O)(c2ccccc2)C(C(=O)c2ccccc2)C1 (stereo not given) | 97.2* | / | 31.8 | i | 25.6 | 64.5
COc1ccc(-n2c(O)c(C=NCCN(C)C)c(=O)[nH]c2=O)cc1 | / | 0.6 | / | / | / | /
Cc1ccc2c(c1)C1CN(C)CCC1N2C(=O)CCCN1C(=O)c2cccc3cccc(c23)C1=O (stereo not given) | / | 0.4 | / | / | / | /
COc1cc(CN2CCN(c3cc(C)ccc3C)CC2)ccc1O | 45.1 | -8.07 | 55.2 | + | -48.4 | 64.4
Cc1ccc(C2CC(=O)C(C=NCCN3CCN(C(=O)Cc4ccccc4)CC3)=C(O)C2)cc1 (stereo not given) | 4.0 | -0.3 | 105.6 | i | -112.5 | 93.5
COc1ccc(CCNCc2ccc(OC)c(OC)c2OC)cc1 | 1.8 | 0.49 | 77.0 | i | -16.1 | 78.7
NS(=O)(=O)c1ccc(N=Cc2c(O)n(C3CCCCC3)c(=O)n(C3CCCCC3)c2=O)cc1 | 65.3* | 0.46 | 16.8 | i | / | /
CC(=O)N1CCC(N2CCCC(C(=O)c3cccc(Cl)c3)C2)CC1 (stereo not given) | 92.2* | -0.53 | / | i | 17.1 | /
CCN1C(=O)/C(=C/c2ccc3c(c2)CCN3CCCCl)C(=O)NC1=S | 100.0* | 0.02 | 37.6 | i | 3.6 | 36.2
CN1CCN(c2ccc(Cl)cc2N)CC1 | -2.9 | 0.19 | / | i | / | /
O=c1[nH]c(=S)n(C2CC2)c(O)c1C=NCc1cccnc1 | / | -0.93 | / | / | / | /
COc1cccc(C(=O)C2CCCN(C3CCOCC3)C2)c1 (stereo not given) | 88.2* | / | / | i | 45.0 | /
C/C(=N\Nc1ccccc1)c1c(O)n(C)c(=O)n(C)c1=O | 75.5* | -0.37 | 107.6 | i | / | 104.2
Clc1ccc2c(c1)C(c1ccccc1Cl)=NCc1nncn1-2 | -1.0 | / | 93.9 | i | -19.1 | 89.0
CN1CCN(C(=O)COc2ccc(S(=O)(=O)NCc3ccccc3)cc2Cl)CC1 | 27.6 | 0.01 | 105.7 | i | -106.2 | 105.6
COc1ccc(Oc2cc(NC(=O)c3nn(C)cc3[N+](=O)[O-])cc([N+](=O)[O-])c2)cc1 | 11.1 | -0.81 | 1.6* | + | -35.1 | 1.4*
SMILES | Lmaj promast | Ins promoter up | bCat KO growth | Autophagy HCS | Insulin prom inh | HCT116 PTEN-null
O=c1[nH]c(=S)n(-c2ccccc2)c(O)c1/C=N/N1CCOCC1 | 4.2 | 0.31 | 87.4 | i | / | 92.9
COc1cc2[nH]c(=O)n(-c3ccc(C)cc3)c(=O)c2cc1OC | 0.8 | 0.37 | 95.9 | i | 68.6 | 99.2
Cc1nn(Cc2ccccc2)c(Cl)c1C(=O)Nc1ccc(OC(F)(F)F)cc1 | 1.8 | -0.94 | 91.9 | i | -112.5 | 87.0
c1cc2n(c1)-c1c(ccc3c1OCO3)CNC2c1ccc2c(c1)OCO2 (stereo not given) | 13.9 | 0.12 | 64.1 | i | / | 69.1
Cc1ccc(C2C(S(C)(=O)=O)=C(O)C(=O)N2c2ccccc2)cc1 (stereo not given) (tested in a mixture with another compound) | -2.8 | 0.6 | 99.3 | i | / | 98.1
COC(=O)C(O)(c1ccc(N(C)C)cc1)C(F)(F)F (stereo not given) | -0.4 | -0.13 | / | i | -27.8 | /
Nc1c(C(=O)NC2CCCC2)c2nc3ccccc3nc2n1CC1CCCO1 (stereo not given) | 50.7* | -1.44 | 56.2 | i | / | 47.1
CCCCn1c(=O)c(C(=O)Nc2nnc(C(C)C)s2)c(O)c2ccccc21 | -7.7 | 0.75 | / | i | 33.3 | /
CSc1ccc(CN2CCN(C(=O)COc3cccc(C)c3)CC2)cc1 | 86.6* | -0.51 | / | i | / | /
COc1ccccc1OCCCn1cc(C(=O)c2ccco2)c2ccccc21 | 9.4 | -0.22 | 74.0 | i | -64.5 | 69.9
CCN(CC)c1ccc(N=Cc2c(O)n(Cc3ccco3)c(=O)[nH]c2=O)cc1 | / | 1.62 | / | / | / | /
Cc1nn(Cc2ccccc2)c(Cl)c1C(=O)NC1CCCc2ccccc21 (stereo not given) | 4.0 | 0.7 | 82.8 | + | -32.4 | 75.7
CN(C)c1nc(OCCNC(=O)COc2ccc(Cl)cc2Cl)nc(N2CCCCC2)n1 | 4.2 | 0.19 | 75.4 | i | -4.2 | 78.9
CN(C)CCNC(=O)c1cccn(Cc2cccc(C(F)(F)F)c2)c1=O | -2.0 | -0.18 | / | + | / | /
COc1ccc(N=Cc2c(O)n(-c3ccc(C)cc3)c(=O)[nH]c2=O)cc1 | 10.1 | 0.24 | / | i | 83.3* | /
Cc1ccc2c(c1)C1CN(C)CCC1N2C(=O)Nc1cccc(C(F)(F)F)c1 (stereo not given) | 50.3* | 0.9 | 68.2 | i | 58.1 | 75.3
CCNc1cc(N2CCN(C)CC2)ccc1[N+](=O)[O-] | 7.6 | 0.71 | / | i | / | /
COC(=O)C1=C(C)OC(N)=C(C#N)C12C(=O)Nc1ccccc12 (stereo not given) | -3.7 | -1.06 | / | i | -14.3 | /
Cc1ccc(S(=O)(=O)N(C)CCCC(=O)N2CCN(c3ccccn3)CC2)cc1 | 89.6* | -0.04 | 73.7 | i | -48.4 | 82.2
COc1ccc(C(=O)CN2CCOCC2)cc1F | 2.7 | 0.8 | 98.7 | i | 81.8* | 103.1
COc1cccc(CCNCc2ccc(SC)cc2)c1 | 50.5* | 1.04 | 96.1 | i | / | 86.1
CCC(C)N1C(=O)/C(=C\c2cc3c4c(c2)CCCN4CCC3)C(=O)NC1=S (stereo not given) | 97.5* | 1.04 | 83.1 | i | 11.1 | 88.6
Nc1c(C(=O)OCC2CCCO2)c2nc3ccccc3nc2n1Cc1cccs1 (stereo not given) | 95.3* | -0.98 | 68.5 | i | 27.6 | 62.7
COC(=O)C(O)(c1ccc(N(C)C(=O)c2cccs2)cc1)C(F)(F)F (stereo not given) | 97.0* | 0.58 | / | i | -78.6 | /
Cc1cc(S(=O)(=O)NCC(C)C)ccc1OCC(=O)N1CCN(Cc2ccccc2)CC1 | 22.0 | 0.98 | 84.2 | i | -172.7 | 80.1
O=C(O)CN1C(=O)CN=C(c2ccccn2)c2cc(Cl)ccc21 | / | -0.21 | / | / | / | /
CCOC(=O)C(O)(c1ccc(N(C)C(=O)c2ccc(Cl)c(Cl)c2)cc1)C(F)(F)F (stereo not given) | 97.2* | -0.36 | 81.6 | i | -54.8 | 68.5

Screening data as filed in PubChem.
